What all share (parameters): scale not given: direction of the effect not stated beside the values
Experiment [1] deals with Protein translocase subunit SecA (Escherichia coli (strain K12)) (UniProt P10408). The experiment is described as follows: Assay to Identify E. coli SecA ATPase Inhibitors. The conditions noted are these: 30 µM. In kind it is functional.
Experiment [2] addresses T1, Ubiquitin-activating enzyme e1, putative (Leishmania donovani (strain BPK282A1)) (UniProt E9BSI1).
T1 sequence (whole entry): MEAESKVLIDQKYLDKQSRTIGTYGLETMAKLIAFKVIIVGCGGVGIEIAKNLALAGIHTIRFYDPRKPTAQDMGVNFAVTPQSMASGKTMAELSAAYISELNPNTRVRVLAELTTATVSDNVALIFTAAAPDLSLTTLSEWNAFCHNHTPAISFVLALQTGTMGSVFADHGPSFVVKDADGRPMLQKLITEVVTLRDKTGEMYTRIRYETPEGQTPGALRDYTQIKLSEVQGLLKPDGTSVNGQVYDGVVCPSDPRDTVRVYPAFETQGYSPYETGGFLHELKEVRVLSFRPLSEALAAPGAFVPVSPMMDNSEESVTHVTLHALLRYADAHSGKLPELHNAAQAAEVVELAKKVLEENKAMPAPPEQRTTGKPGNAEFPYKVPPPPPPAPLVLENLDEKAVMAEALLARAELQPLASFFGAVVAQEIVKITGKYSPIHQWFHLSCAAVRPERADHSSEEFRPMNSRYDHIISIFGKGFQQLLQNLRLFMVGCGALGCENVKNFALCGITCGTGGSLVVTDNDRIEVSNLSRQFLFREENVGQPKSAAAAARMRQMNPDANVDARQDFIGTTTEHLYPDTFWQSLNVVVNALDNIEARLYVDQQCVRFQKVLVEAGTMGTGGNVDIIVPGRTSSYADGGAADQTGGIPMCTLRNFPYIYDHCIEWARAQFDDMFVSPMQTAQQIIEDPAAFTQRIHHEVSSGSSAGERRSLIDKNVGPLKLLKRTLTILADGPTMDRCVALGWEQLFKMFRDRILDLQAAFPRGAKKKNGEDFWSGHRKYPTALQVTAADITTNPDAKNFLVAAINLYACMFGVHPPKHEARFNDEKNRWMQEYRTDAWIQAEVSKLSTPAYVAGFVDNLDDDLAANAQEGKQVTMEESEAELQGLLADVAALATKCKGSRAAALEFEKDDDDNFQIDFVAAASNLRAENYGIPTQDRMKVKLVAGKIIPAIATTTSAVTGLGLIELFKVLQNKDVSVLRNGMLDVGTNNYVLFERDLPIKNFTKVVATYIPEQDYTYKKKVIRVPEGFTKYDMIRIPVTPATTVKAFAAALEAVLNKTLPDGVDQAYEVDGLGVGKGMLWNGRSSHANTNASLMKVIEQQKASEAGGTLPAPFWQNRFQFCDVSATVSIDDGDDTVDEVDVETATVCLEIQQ
In words: Leishmania donovani Ubiquitin Activating Enzyme (LdE1). In kind it is functional. Conditions: 30 µM.

Experiment [3] addresses AMP-activated protein kinase, AMPK (Homo sapiens) (UniProt P54646+O43741+P54619+Q9UGJ0+Q9Y478+Q13131+Q9UGI9). In words: AMP-dependent Kinase enzyme assay. An in vitro enzyme assay that detects ADP turnover that is directly proportional to AMPK activity. This uses naive AMPK that is activated during the assay with MK-8722. Format: functional. The conditions noted are these: 30 µM.

In experiment [4] the target is Sialic acid-binding Ig-like lectin 9 (Homo sapiens) (UniProt Q9Y336). In words: Hs-Siglec9 ALPHAscreen SOP 20170721. Conditions: 10 µM. (Alpha assays give light when donor and acceptor beads are brought close together.)
Sialic acid-binding Ig-like lectin 9 (Homo sapiens), sequence (Q9Y336 whole entry): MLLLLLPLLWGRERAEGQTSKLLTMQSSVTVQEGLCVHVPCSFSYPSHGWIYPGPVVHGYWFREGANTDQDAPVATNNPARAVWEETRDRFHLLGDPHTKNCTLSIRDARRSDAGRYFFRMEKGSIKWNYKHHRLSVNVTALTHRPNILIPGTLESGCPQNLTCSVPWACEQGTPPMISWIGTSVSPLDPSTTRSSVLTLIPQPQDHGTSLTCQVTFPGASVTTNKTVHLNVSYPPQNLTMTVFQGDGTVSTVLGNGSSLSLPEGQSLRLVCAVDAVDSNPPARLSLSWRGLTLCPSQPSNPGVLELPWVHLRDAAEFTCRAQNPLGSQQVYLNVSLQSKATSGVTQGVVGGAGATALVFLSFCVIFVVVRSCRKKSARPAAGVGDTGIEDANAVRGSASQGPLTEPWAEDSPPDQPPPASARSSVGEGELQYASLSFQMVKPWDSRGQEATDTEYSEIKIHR
Experiment [5] relates to Trypanosoma cruzi. In words: Trypanosoma cruzi phosphomannomutase and mannose-1-phosphate guanylyltransferase assay. Conditions: 10 µM. Format: functional.
Experiment [6] has as its target T2, Arginase-2, mitochondrial (Homo sapiens) (UniProt P78540).
T2 sequence (whole entry): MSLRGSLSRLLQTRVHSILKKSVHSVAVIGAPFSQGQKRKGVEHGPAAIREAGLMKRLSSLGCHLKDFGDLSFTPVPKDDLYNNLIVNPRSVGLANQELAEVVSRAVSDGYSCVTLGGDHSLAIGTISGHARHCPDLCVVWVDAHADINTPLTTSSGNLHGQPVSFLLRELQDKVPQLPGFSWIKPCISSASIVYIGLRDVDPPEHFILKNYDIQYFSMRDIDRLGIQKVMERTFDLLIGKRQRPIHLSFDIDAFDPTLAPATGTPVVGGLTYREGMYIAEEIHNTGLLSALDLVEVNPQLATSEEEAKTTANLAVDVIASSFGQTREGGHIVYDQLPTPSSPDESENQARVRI
The experiment is described as follows: in vitro enzyme assay to detect the production of urea directly proportional to the activity of Arginase II. Also: in the data most compounds retested in dose-response had high values. Format: functional. Conditions: 33.3 µM.

For experiment [7], the target named is T3, Proteasome subunit beta (Trypanosoma cruzi) (UniProt O96673).
T3 sequence (whole entry): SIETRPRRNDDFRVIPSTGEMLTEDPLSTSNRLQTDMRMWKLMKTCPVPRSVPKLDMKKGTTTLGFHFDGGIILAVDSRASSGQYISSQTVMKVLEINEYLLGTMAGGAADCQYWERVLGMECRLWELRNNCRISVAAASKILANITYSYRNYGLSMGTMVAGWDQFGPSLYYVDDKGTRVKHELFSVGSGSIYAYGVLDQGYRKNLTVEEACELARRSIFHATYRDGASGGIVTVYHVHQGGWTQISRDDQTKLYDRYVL
The experiment is described as follows: Trypanosoma cruzi proteasome chymotrypsin-like activity (TcProtChymo) assay. Also: in the data most compounds retested in dose-response had high values. The conditions noted are these: 9.37 µM. Format: functional.

For experiment [8], the species on record is Homo sapiens. The experiment is described as follows: To identify inhibition of the IFN signalling (Jak-Stat) pathway via expression of an eGFP reporter gene under the control of an IFN-stimulated response element (ISRE) containing MxA promoter. Format: functional. Conditions: 30 µM. For orientation: In a reporter assay the amount or activity of a reporter protein is the signal.

The target of experiment [9] is T4, Tyrosyl-tRNA synthetase, putative (Trypanosoma cruzi (strain CL Brener)) (UniProt Q4DSP6).
T4 sequence (whole entry): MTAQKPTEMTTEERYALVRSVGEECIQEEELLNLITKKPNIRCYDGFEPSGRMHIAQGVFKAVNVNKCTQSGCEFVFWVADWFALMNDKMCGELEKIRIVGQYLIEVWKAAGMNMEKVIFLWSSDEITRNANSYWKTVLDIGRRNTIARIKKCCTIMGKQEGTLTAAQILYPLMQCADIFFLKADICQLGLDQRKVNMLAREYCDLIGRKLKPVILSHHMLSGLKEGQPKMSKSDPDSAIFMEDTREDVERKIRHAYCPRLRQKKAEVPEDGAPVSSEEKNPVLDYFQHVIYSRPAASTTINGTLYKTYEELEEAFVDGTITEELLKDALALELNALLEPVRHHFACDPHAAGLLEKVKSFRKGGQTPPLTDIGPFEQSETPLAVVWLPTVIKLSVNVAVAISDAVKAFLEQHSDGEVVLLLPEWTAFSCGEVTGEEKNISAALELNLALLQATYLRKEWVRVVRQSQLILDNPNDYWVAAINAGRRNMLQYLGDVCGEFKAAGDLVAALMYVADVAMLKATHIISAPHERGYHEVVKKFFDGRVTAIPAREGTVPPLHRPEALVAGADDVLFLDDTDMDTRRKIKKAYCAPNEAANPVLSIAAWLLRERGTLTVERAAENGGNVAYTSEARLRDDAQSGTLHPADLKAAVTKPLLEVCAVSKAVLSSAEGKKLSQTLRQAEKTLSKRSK
In words: Trypanosoma cruzi tyrosyl tRNA synthetase (TcYRS) _High Tyrosine SOP. Also: in the data most compounds retested in dose-response had high values. Format: functional. The conditions noted are these: 30 µM.

The target of experiment [10] is T4, Tyrosyl-tRNA synthetase, putative (Trypanosoma cruzi (strain CL Brener)). The experiment is described as follows: Trypanosoma cruzi tyrosyl tRNA synthetase (TcYRS) SOP. Conditions: 30 µM. In kind it is functional.
The target in experiment [11] is Chromo domain-containing protein 1 (Saccharomyces cerevisiae (strain ATCC 204508 / S288c) (Baker's yeast)) (UniProt P32657). In words: ScCHD-1 Enzyme Inhibition Assay. Also: in the data most compounds retested in dose-response had high values. In kind it is functional. Conditions: 30 µM.
Chromo domain-containing protein 1 (Saccharomyces cerevisiae (strain ATCC 204508 / S288c) (Baker's yeast)), sequence (P32657 whole entry, the tested form may be a part): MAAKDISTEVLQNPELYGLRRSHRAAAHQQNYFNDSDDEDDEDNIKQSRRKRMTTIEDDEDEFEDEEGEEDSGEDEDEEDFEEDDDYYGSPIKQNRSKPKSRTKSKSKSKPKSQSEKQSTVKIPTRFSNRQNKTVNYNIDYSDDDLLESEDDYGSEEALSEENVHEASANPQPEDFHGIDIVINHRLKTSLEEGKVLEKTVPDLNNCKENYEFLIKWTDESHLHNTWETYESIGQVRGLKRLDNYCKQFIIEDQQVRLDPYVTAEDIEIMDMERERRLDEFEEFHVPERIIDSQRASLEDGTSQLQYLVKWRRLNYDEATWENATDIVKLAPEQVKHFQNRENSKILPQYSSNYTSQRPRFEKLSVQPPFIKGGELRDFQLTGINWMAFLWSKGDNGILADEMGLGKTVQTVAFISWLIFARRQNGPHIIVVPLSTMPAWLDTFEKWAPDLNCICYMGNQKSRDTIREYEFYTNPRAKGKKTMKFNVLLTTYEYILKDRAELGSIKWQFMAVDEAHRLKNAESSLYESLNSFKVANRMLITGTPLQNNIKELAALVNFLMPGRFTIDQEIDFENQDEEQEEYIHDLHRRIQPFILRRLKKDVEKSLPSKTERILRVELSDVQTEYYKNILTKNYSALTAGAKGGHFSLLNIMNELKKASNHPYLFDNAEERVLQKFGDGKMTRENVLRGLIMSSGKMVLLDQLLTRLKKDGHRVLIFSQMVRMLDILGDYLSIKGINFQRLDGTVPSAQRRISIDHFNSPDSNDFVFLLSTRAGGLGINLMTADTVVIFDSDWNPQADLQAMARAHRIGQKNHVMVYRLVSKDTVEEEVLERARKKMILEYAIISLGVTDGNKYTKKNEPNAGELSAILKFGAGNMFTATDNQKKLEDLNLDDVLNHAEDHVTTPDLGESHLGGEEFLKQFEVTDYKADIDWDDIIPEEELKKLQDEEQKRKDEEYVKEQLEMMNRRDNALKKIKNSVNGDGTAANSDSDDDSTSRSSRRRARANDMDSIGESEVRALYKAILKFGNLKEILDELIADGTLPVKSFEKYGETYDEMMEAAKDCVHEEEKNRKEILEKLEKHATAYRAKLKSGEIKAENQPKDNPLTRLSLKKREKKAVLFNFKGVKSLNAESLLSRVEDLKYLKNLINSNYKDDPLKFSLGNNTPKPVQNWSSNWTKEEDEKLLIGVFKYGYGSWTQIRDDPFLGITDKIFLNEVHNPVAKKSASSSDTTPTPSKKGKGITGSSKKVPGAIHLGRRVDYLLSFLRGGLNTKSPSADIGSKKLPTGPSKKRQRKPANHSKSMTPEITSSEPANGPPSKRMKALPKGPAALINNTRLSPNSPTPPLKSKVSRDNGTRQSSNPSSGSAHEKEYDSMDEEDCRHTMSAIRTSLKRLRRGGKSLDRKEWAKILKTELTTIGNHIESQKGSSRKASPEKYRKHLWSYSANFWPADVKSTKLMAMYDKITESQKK

Each structure is given as a SMILES string. For some of these results: Potency and affinity values are given separately.

Protein translocase subunit SecA (Escherichia coli (strain K12)), sequence (P10408 whole entry): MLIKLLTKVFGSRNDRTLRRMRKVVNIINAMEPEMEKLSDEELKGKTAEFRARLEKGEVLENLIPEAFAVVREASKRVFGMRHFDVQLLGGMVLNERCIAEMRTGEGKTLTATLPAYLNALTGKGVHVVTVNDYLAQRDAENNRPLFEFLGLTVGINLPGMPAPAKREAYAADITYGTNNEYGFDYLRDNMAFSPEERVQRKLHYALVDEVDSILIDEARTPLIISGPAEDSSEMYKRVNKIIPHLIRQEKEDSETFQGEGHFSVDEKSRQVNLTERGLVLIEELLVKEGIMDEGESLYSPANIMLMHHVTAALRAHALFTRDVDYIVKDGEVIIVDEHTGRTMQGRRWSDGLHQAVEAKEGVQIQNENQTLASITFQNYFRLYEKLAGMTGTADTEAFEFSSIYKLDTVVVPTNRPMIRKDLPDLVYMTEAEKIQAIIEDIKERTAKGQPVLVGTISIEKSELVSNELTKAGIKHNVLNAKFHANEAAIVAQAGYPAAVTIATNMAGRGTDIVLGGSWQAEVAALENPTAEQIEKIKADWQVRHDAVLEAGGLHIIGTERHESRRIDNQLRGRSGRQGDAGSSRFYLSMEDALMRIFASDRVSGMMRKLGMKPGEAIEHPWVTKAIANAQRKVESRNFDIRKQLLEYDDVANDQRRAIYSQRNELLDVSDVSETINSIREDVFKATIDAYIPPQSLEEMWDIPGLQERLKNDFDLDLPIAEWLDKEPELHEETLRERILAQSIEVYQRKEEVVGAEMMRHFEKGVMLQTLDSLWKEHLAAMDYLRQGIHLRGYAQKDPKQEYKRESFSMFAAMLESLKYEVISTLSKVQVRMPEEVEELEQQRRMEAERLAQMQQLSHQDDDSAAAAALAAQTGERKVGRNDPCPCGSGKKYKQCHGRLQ

Take `COCCC(=O)N1CC[C@@H](N(C)C)[C@@H]1Cc1ccccc1`: the Percent Effect was -3.9% in experiment [1]; 5.33% in experiment [2]; 10.6% in experiment [3]; 4.93% in experiment [4]; -0.394% in experiment [5]; -1.17% in experiment [6]. For the same compound, the Percent Effect in [7] was 5.37%; in [8], -2.67%; in experiment [9], 5.32%; in experiment [10] it was 6.41%; in experiment [11], -0.866%.

In the case of `CN(Cc1cccnc1)CC1CCCN1c1cccnn1` (stereo unspecified), the Percent Effect is 4.47% in experiment [1]; 18.2% in [2]; -2.81% in experiment [3]; -14.9% in [4]; -5.58% in [5]; 0.21% in [6]. In addition, the Percent Effect in [7] is 13.7%; in experiment [8], 27.4%; in experiment [9], 7.62%; in [10] it was 18.8%; in experiment [11], -18.6%.

Turning to `O=C(c1cccc(OC2CCCC2)c1)N1CCCC(n2cncn2)C1` (stereo unspecified), the Percent Effect in experiment [1] is -4.01%; in experiment [2], 5.41%; in experiment [3] it was 12.1%; in experiment [4] it was 4.98%; in experiment [5], 5.57%; in [6] it was -5.61%. For the same compound, the Percent Effect in [7] was -3.06%; in experiment [8], 21.5%; in [9] it was 7.39%; in experiment [10], 13.6%; in experiment [11] it was -11.7%.

For `Cc1ccc(CN2CCCn3nnc(COCC4CC4)c3C2)s1`, the Percent Effect in experiment [1] was 0.823%; in experiment [2] it was 16%; in experiment [3], 9.89%; in [4], -6.88%; in [5], -2.76%; in experiment [6], -11%. The Percent Effect is 6.96% in experiment [7]; 12.7% in [8]; 5.32% in experiment [9]; 11.5% in [10]; -3.12% in [11].

In the case of `O=C(O)CCc1cc2n(n1)CCCN(C(=O)c1ccc3cc[nH]c3c1)C2`, the Percent Effect in experiment [1] was -2.97%; in experiment [2] it was 16.2%; in experiment [3], -5.19%; in [4], 10.7%; in [5] it was 4.05%; in experiment [6] it was 10.5%. Also, the Percent Effect in [7] was 11.9%; in experiment [8] it was -2.64%; in experiment [9], 7.94%; in experiment [10] it was 17.1%; in experiment [11], -3.38%.

For the compound `Cc1sc(NC(=O)CN(C)S(C)(=O)=O)c(C#N)c1C`, the Percent Effect was -2.06% in [1]; 7.79% in [2]; 7.85% in [3]; -2.17% in [4]; -6.8% in [5]; -29% in experiment [6]. For the same compound, the Percent Effect was 13.4% in experiment [7]; 2.12% in [8]; 5.29% in [9]; 8.97% in experiment [10]; -6.9% in [11].

In the case of `O=C1CCSCC(C(=O)N2CCN(C3CCCCC3)CC2)N1` (stereo unspecified), the Percent Effect in experiment [1] is -2.82%; in [2], 0%; in [3], -2.68%; in experiment [4], -4.3%; in [5] it was 0.979%; in experiment [6], 3.64%. The Percent Effect in experiment [7] is 2.48%; in [8] it was -1.47%; in experiment [9], 5.38%; in experiment [10], 12.5%; in experiment [11] it was -0.805%.

With `Cc1cnn(C2CN(Cc3nc(-c4ccco4)no3)C2)c1`, the Percent Effect was -7.03% in [1]; 13% in experiment [2]; 26.4% in [3]; 11.1% in experiment [4]; 0.374% in [5]; -0.356% in experiment [6]. Besides, the Percent Effect in experiment [7] was 5.41%; in experiment [8] it was 10.2%; in experiment [9], 10.7%; in experiment [10], 19.5%; in experiment [11], -2.84%.

For the compound `Cc1cc(=O)n(CC(=O)NCC2CCCO2)c(-c2ccc(F)cc2)n1` (stereo unspecified), the Percent Effect is -8.1% in experiment [1]; 0% in experiment [2]; 1.45% in experiment [3]; -2.38% in [4]; -3.83% in experiment [5]; 2.76% in [6]. The Percent Effect was 7.49% in experiment [7]; 22.5% in experiment [8]; -1.07% in [9]; -3.7% in [10]; 3.12% in experiment [11].

On to `Cc1n[nH]c(C)c1C1CCCN1C(=O)NCCSC(C)(C)C` (stereo unspecified), for which the Percent Effect in experiment [1] is -2.09%; in experiment [2], 0%; in experiment [3] it was 3.06%; in [4], -3.83%; in experiment [5], -1.37%; in experiment [6] it was -0.909%. Besides, the Percent Effect in experiment [7] was 0.887%; in [8], 4.14%; in experiment [9], 3.23%; in experiment [10] it was -2.5%; in [11], -1.95%.

With `CCN(CC)C(=O)CCNC(=O)Cc1nc(-c2ccco2)oc1C`, the Percent Effect was -7.31% in experiment [1]; -2.67% in experiment [2]; -3.57% in experiment [3]; -1.71% in experiment [4]; -5.75% in [5]; -0.521% in experiment [6]. The Percent Effect was 17.3% in experiment [7]; -3.68% in experiment [8]; -1.64% in experiment [9]; 3.7% in experiment [10]; -7.39% in [11].

The record behind these values is ChEMBL document CHEMBL3988442, “University of Dundee, Small-Polar-MMV Screening Library” (2021).
